Measured values reported in PubChem BioAssay AID686979 (National Center for Advancing Translational Sciences (NCATS), 2013).
Where “and” joins values, the source holds several entries; their conditions need not be identical. Equal values may be shown once. Hit rate of the full screen: of about 420,000 compounds, about 50,000 (12%) were called active. Another 26% or so got no clear call; they are omitted. What follows is part of a selection rich in actives, with near analogues and random picks from the rest. Unmarked numbers belong to inactive results. The call rests on the fitted dose curve; in most records, active means well fitted inhibition curve with a large enough effect; inconclusive means small, poorly fitted or top-dose-only effect; inactive means flat fitted curve, though single readings scatter.

Assay: qHTS for Inhibitors of human tyrosyl-DNA phosphodiesterase 1 (TDP1): qHTS in cells in presence of CPT; further: nearly all actives have a fitted effect of over 55% in size
Settings: chicken DT40 Tdp1-/-;hTDP1 cells + 20 nM CPT, ATP luminescence, 48 h; series mostly up to 46.2 µM; activity change, negative = growth inhibition: at the top concentration
In short: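 Chicken DT40 Tdp1-/- cells stably complemented with human TDP1 were seeded at 400 cells/well in medium containing 20 nM camptothecin, exposed to pin-transferred compounds, and grown at 37 °C for at least 48 hr. Viability was read as ATP luminescence.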
On the % scale 0 is the no-effect control and ±100 the full control effect; potency means the concentration at half of the fitted maximal effect.

SMILES	activity change, negative = growth inhibition	Potency
Cn1c(N)cc(=O)n(C)c1=S	-6.81%	
Cc1cccc(CSc2nc3ccncc3n2Cc2ccc(C(=O)O)cc2)c1	-0.967%	
O=C(CNC(=O)c1cccnc1)N/N=C/c1cc(Br)c(O)c(Br)c1	-5.42%	
C=CC[C@H](CC(=O)NCCO)C(=O)N[C@@H](COC(=O)[C@@H](CC=C)Cc1ccc(F)cc1)Cc1c[nH]c2ccccc12		29.1 µM (active)
Clc1cc(-c2ccc(/C=N/n3cnnc3)o2)ccc1Br	36%	
CCC(C)[C@@H](C(=O)N1CCNCC1)n1cc(CCCCN)nn1 (stereo not given in full)	10.6%	
O=C(NNS(=O)(=O)c1ccc(F)cc1)c1cnccn1	13.9%	
O=C(OCCOCn1cc(Br)c(=O)[nH]c1=O)c1ccccc1	-4.36%	
COc1ccc(CN2C(=O)C(CC(=O)NCCCCc3ccccc3)CC(C(=O)N3CCOCC3)=C2C)cc1 (stereo not given)	-23%	
O=C(COC(=O)c1cc(S(=O)(=O)N2CCCCC2)ccc1Cl)NCc1ccco1	7.52%	
Cc1ccccc1C(=O)NCC(c1ccco1)N1CCc2ccccc21 (stereo not given)	0.122%	
CCOc1ccc(/C=N/Nc2nncc(-c3ccccc3)n2)cc1OC		16.4 µM (active)
CC(=O)N1c2ccccc2CC1C(=O)N1CCN(c2ccc(F)cc2)CC1 (stereo not given)	-18.4%	
COc1cccc(CNC(=O)C2CC(=O)N(C3CCCCCCC3)C2)c1 (stereo not given)	-25.5%	
COc1cccc(-n2cc3c(c2-c2ccccc2)c(=O)n(C)c(=O)n3C)c1		23.1 µM (active)
CCCNC(=O)NC(=O)COC(=O)CC(NC(N)=O)c1ccc(Cl)cc1 (stereo not given)	-6.82%	
O=C(CN1CCCCCC1)Nc1ccc(S(=O)(=O)N2CCCCC2)cc1	-8.76%	
O=C(COc1ccc(Cl)cc1)Nc1ccc2oc(=O)ccc2c1	3.91%	
Cc1nn2c3cc(N4CCOCC4)ccc3nc2c2ccccc12	-24.1%	
CCCc1cc(=O)[nH]c2nnc(SCC(=O)Nc3nnc(SCC)s3)n12	7.93%	
COc1ccc(OC)c(NC(=O)/C=C/c2ccc(C)o2)c1	-27.6%	
O=C(CCc1ccccc1)Nc1cccc(-c2nnc(-c3ccco3)o2)c1		25.9 µM (active)
CCCCN(CC)CCCNC(=O)c1nn(C)c2c1CSc1ccccc1-2		25.9 µM (active)
COc1ccc(CN2CCC3(CCC(CNC(=O)c4ccco4)O3)CC2)cc1OC (stereo not given)	-1.91% [at 9.04 µM]	
COc1ccc(CC(=O)N[C@@H]2c3cc(OC)c(OC)cc3C[C@H]2OCc2ccccc2)cc1	-27%	

SMILES	activity change, negative = growth inhibition	Potency
Nc1ncnc2c1ncn2[C@@H]1O[C@H](C(=O)NCC(F)(F)F)[C@@H](O)[C@H]1O	3.52%	
O=C(c1cc2ccccc2s1)N1CCN(c2ccccn2)CC1	-10.5%	
CCOc1ccc(N2CC(c3nc4ccccc4n3CCOc3ccc(OC)cc3)CC2=O)cc1 (stereo not given)		20.6 µM (active)
OCCc1ccc(NCCc2ccco2)cc1	-0.916%	
Cn1cc(/C=C/c2nc3ccccc3c(=O)n2-c2cccc([N+](=O)[O-])c2)c2ccccc21	-9.1%	
C=CCN1CCN(C(=O)CCCc2ccccc2)CC1	-10.7%	
Cc1ccc(N(C(=O)Cc2cccs2)C(C(=O)NCC2CCCO2)c2ccncc2)cc1 (stereo not given)	0.789%	
CCN(CC(=O)Nc1ccc(NC(C)=O)cc1)C(=O)C1CC(=O)N(c2ccc3c(c2)OCCO3)C1 (stereo not given)	-1.1%	
Cn1cccc1-c1nc2ccccc2n1C	1.93%	
CCn1c(SCc2cccc(C(=O)O)c2)nnc1-c1ccc(Cl)cc1	4.66%	
Cc1cc(Cl)ccc1C(=O)C1CCCN(C(=O)c2ccc3c(c2)OCO3)C1 (stereo not given)		10.3 µM (active)
CCN1CCN(c2ccc(/C=C/c3ccnc4ccccc34)cc2)CC1		11.2 µM (active)
Cc1cccc(N2C(=O)c3ccc(C(=O)Nc4cccc(C(=O)O)c4)cc3C2=O)c1	-4.27%	
CCS(=O)(=O)NCCc1ccc(OC)c(OC)c1	-7.71%	
Cc1noc(C)c1C(=O)OC(C)C(=O)Nc1ccc2c(c1)OCO2 (stereo not given)	-10.9%	
COc1ccc(/C=C(\C#N)C(=O)ONC2=NCCCCC2)cc1		16.4 µM (active)
COc1ccc(C(=O)NN(C)c2nc(-c3ccccc3)cc(C)c2S(C)(=O)=O)cc1		16.4 µM (active)
O=C(Nc1ccc(F)cc1)N1CCCC(c2nc3c(nnn3Cc3ccccc3Cl)c(=O)[nH]2)C1 (stereo not given)		20.6 µM (active)
Cc1nc(NC(=O)C2CCCCC2)sc1C	-3.4%	
OC(COCc1ccco1)CN1CCN(c2ccccc2)CC1 (stereo not given)	-6.96%	
c1coc(CNc2ncnc3ccccc23)c1		7.08 µM (active) and 10.3 µM (active)
Cc1cc(OCc2ccc(C(=O)Nc3ccc(C(=O)O)cc3)o2)ccc1Cl	2.87%	
Cc1ccc(CNC(=O)CCNS(=O)(=O)c2cccc3nonc23)cc1	0.319%	
CC(C)[C@H](NC(=O)N1CCn2c1nc1ccccc12)C(=O)NC1CC1	3.89%	
Cc1cc(-c2ccc(S(=O)(=O)N3CCN(c4cccc(C(F)(F)F)c4)CC3)s2)on1	-22.2%	

SMILES	activity change, negative = growth inhibition	Potency
CC1CCCCN1C(=O)Cn1c(=O)oc2cc(S(=O)(=O)N3CCCCC3)ccc21 (stereo not given)	-9.54%	
CN(CCC#N)c1ccc(C=O)cc1	-13.6%	
COC(=O)c1ccc(Cn2c(SCC(=O)N(C)c3ccccc3)nc3ccccc32)cc1		20.6 µM (active)
COc1cc(C(=O)NN(CCC#N)C2=NS(=O)(=O)c3ccccc32)cc(OC)c1OC	19.6%	
Cc1ccc(S(=O)(=O)N2CCC(C(=O)NCC3CCCO3)CC2)cc1 (stereo not given)	-17%	
O=C(OCC(=O)N1CCN(C(=O)c2ccco2)CC1)c1cccc(O)c1	10.2%	
O=C(Nc1ccc(OC(F)(F)F)cc1)c1cc2c(=O)n3ccccc3nc2s1	-20.7%	
Cc1noc(C)c1C(=O)NCC1COc2ccccc2O1 (stereo not given)	-23.6%	
Cn1nccc1NC(=O)Nc1ccc(OC(F)(F)F)cc1	-27.1%	
Cc1[nH]c2ccccc2c1C(=O)CN1CCCC(C)C1 (stereo not given)	4.31%	
COCCCNC(=O)/C(C#N)=C/c1c(N2CCCCCC2)nc2ccccn2c1=O	3.95%	
CC1=C(C(=O)N2CCOCC2)CC(CC(=O)NCc2ccco2)C(=O)N1Cc1ccc(F)cc1 (stereo not given)	-7.7%	
CC(Oc1cccc(Cl)c1)C(=O)NC1CC(C)(C)NC(C)(C)C1 (stereo not given)	3.12%	
COc1cccc(CN2CCN(Cc3ccc4cccc(F)c4n3)CC2CCO)c1 (stereo not given)	-28.5%	
Cc1ccc(C(=O)NCC(c2cccs2)N(C)C)cc1S(=O)(=O)N1CCOCC1 (stereo not given)	-21.4%	
CCOCCCNC(=S)Nc1ccc2nc(N3CCN(CC)CC3)cc(C)c2c1	-9.76%	
COc1cc(OC)c2c(c1Cl)OC1(C2=O)C(O)=CC(=O)CC1C (stereo not given)	-20.9%	
Brc1ccc(/C=N/N2CCN(C3c4ccccc4-c4ccccc43)CC2)s1	-7.72%	
COC(=O)c1c(NC(=O)CCCC(=O)O)sc2c1CCCCC2	2.67%	
CSc1ccccc1C(=O)OCC(=O)N1CCN(C(C)=O)CC1	-0.484%	
CC(C)=NN1C(=O)c2ccccc2NC1(C)C	33%	
C=CCC(C(=O)c1ccccc1)[N+](C)(C)CC=C (stereo not given)	1.64%	
CCc1ccc(NC(=O)CN2C(=O)COc3ccc(S(=O)(=O)N4CCCC4)cc32)cc1	-26.2%	
CSc1ncc(Cl)c(C(=O)Nc2cc(C)ccc2C)n1	-2.22%	
Cc1ccc(CNC(=O)C(=O)c2cn(CC(=O)N3CCOCC3)c3ccccc23)cc1	6.23%	

SMILES	activity change, negative = growth inhibition	Potency
CCN(C(=O)CSc1nc(N)cc(=O)[nH]1)C1CCS(=O)(=O)C1 (stereo not given)	-3.6%	
CC(C)n1cnc2c(Nc3cccc(Cl)c3)nc(N(CCO)CCCO)nc21		10.3 µM (active)
COC(=O)COc1ccc2c(c1C)O/C(=C\c1ccco1)C2=O	-7.39%	
CCCCn1c(SCC(=O)NCC2CCCO2)nc2ccc(N3CCOCC3)cc2c1=O (stereo not given)	-16.2%	
COC(=O)c1cccc(N(CC(=O)NCC2CCCO2)C(=O)CCC(=O)Nc2cc(C)on2)c1 (stereo not given)	12.7%	
CC1CCN(C(=O)c2ccc3c(c2)NC(=O)CN3)CC1	-90.8%	
NC(=O)c1ncn([C@@H]2O[C@H](CN=C3NS(=O)(=O)c4ccccc43)[C@@H](O)[C@H]2O)n1	-10.6%	
c1ccc2c(c1)CSc1sccc1C2=C1CCNCC1		20.6 µM (active)
COc1ccc2c(c1OC)C(=O)OC2Nc1nc(-c2ccccc2)cs1 (stereo not given)		2.31 µM (active)
CCCCn1c(SCc2ncc(-c3ccccc3)o2)nc2cc(S(N)(=O)=O)ccc21		11.6 µM (active)
CCn1cc(NC(=O)Nc2ccc(OC)c(OC)c2)c(C(N)=O)n1	11.3%	
Cc1ccc(S(=O)(=O)N(C)C)cc1NC(=O)c1n[nH]c(=O)c2ccccc12		18.4 µM (active)
Cc1nnc(SCC(=O)N2CCc3ccccc32)n1-c1ccccc1	7.14%	
COc1ccc2c(c1)c1ncn(Cc3ccccn3)c(=O)c1n2C	-5.08%	
Cn1c(N)c(C(=O)COC(=O)C23CC4CC(CC(C4)C2)C3)c(=O)n(C)c1=O	-23.7%	
O=[N+]([O-])c1ccccc1S(=O)(=O)Nc1cccc2cccnc12		794 nM (active) and 3.26 µM (active)
CCOc1cccc(C(=O)Nc2nnc(-c3cccs3)s2)c1	2.99%	
Cc1ccc(-c2c[n+](CC(=O)Nc3ccccc3)c3n2CCC3)cc1		11.6 µM (active)
Cc1cccc(C)c1NC(=O)CCS(=O)(=O)c1cccc2nsnc12	-2.61%	
COc1ccc(S(=O)(=O)NCCCCOc2ccc(Cl)cc2)cc1		10.3 µM (active)
Cc1ccc(S(=O)(=O)c2c(COC(=O)c3cccc(Cl)c3)c(-c3ccccc3)nn2C)cc1		23.1 µM (active)
CCOC(=O)N1CCN(S(=O)(=O)c2ccc(C(=O)Nc3ccc(F)cc3F)cc2)CC1		2.59 µM (active)
N#Cc1ccc(Oc2ccc(C(F)(F)F)cc2NC(=O)c2ccc(F)cc2)cc1	-18.8%	
O=C(Nc1ccn(Cc2ccccc2)n1)c1cccc(F)c1	3.99%	
CC1(C)NC(=O)N(CC(=O)N2CCN(S(=O)(=O)c3ccccc3F)CC2)C1=O	-0.0907%	
